The supplement of paper PMC11732987, “Enantioselective OTUD7B fragment discovery through chemoproteomics screening and high-throughput optimisation” (Communications Chemistry, 2025)

Legend:
Experiment in all cases: log2 ratio of Biotin-Ahx-Ub-VS probe labelling (fragment/DMSO); higher = less target engagement (more negative = stronger competition), active = hit call of the paper (q ≤ 0.05, log2 ratio ≤ -1)
Settings in all cases: compound concentration: 200 uM; treatment time: 3 h
USP34 = USP34 (UniProt Q70CQ2)
In short: (§1)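 Labelled DUBs from HEK293T lysate were NeutrAvidin-enriched, digested with LysC and trypsin, and run by diaPASEF LC-MS/MS. Before that, each 495 µg sample in Tris/CHAPS/IGEPAL buffer with protease inhibitors was treated in triplicate with fragment at 200 µM or vehicle for 3 h, then with Biotin-Ahx-Ub-VS at 0.5 µM final for 1 h. Values are average log2 ratios of fragment over vehicle by unpaired t-test, based on global-median-normalised Spectronaut label-free quantities from proteins with ≥2 unique peptides.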

USP36 = target: T1, USP36 (UniProt Q9P275)
T1 sequence (whole entry): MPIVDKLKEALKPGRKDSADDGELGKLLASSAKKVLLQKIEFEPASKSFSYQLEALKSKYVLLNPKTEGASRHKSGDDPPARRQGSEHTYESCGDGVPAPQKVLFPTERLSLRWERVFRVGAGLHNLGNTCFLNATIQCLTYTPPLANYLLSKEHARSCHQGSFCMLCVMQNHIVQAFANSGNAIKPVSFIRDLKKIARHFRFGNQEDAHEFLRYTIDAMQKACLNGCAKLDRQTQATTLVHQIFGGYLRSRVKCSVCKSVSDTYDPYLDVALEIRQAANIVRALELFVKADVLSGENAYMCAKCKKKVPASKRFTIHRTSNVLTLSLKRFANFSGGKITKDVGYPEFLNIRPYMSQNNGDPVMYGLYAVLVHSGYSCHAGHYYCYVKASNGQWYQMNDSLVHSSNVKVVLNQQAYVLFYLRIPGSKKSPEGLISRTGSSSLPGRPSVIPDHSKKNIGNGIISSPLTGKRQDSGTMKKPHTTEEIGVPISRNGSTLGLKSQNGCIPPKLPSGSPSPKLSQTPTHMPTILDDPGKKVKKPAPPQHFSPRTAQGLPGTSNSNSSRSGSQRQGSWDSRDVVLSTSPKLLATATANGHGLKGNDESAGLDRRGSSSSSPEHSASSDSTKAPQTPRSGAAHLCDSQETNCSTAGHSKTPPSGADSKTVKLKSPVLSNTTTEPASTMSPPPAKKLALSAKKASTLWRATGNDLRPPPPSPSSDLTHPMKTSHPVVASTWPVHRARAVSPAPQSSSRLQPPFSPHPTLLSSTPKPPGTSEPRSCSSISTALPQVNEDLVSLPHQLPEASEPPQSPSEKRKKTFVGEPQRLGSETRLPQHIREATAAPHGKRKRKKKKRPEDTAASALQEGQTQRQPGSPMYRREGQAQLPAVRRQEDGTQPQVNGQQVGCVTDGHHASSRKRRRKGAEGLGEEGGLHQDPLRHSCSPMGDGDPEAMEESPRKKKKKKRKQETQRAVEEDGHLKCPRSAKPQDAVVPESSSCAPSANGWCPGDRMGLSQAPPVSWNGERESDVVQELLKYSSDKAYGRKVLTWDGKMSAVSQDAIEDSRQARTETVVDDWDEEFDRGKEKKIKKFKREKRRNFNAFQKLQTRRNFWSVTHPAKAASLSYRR
In short: as §1

USP38 = target: T2, USP38 (UniProt Q8NB14)
T2 sequence (whole entry): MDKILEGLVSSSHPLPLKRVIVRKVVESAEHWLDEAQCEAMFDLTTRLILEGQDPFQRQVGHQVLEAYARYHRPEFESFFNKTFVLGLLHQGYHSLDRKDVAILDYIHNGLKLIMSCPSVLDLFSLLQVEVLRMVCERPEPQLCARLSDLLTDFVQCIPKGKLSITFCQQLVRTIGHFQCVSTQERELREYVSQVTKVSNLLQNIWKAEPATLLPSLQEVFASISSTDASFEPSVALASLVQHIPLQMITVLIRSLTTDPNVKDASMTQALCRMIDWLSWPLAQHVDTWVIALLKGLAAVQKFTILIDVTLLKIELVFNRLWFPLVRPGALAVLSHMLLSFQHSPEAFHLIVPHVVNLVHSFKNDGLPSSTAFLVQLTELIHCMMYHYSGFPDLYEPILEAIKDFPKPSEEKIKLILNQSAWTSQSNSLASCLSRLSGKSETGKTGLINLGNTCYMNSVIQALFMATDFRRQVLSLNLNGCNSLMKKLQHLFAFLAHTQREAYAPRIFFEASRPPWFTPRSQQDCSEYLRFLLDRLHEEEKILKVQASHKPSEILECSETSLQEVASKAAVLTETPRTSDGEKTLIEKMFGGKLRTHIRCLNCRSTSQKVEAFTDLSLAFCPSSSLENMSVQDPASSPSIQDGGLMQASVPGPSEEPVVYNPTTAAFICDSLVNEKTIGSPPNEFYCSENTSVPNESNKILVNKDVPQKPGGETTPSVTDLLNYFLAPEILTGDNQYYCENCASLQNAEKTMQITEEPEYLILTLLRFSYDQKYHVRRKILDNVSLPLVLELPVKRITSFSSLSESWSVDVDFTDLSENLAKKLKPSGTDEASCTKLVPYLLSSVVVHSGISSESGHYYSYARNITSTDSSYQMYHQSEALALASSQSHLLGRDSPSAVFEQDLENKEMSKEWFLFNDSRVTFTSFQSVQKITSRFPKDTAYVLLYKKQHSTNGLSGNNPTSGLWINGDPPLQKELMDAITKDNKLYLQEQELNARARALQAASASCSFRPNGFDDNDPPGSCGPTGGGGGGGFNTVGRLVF
In short: as §1

USP39 = target: T3, USP39 (UniProt Q53GS9)
T3 sequence (whole entry): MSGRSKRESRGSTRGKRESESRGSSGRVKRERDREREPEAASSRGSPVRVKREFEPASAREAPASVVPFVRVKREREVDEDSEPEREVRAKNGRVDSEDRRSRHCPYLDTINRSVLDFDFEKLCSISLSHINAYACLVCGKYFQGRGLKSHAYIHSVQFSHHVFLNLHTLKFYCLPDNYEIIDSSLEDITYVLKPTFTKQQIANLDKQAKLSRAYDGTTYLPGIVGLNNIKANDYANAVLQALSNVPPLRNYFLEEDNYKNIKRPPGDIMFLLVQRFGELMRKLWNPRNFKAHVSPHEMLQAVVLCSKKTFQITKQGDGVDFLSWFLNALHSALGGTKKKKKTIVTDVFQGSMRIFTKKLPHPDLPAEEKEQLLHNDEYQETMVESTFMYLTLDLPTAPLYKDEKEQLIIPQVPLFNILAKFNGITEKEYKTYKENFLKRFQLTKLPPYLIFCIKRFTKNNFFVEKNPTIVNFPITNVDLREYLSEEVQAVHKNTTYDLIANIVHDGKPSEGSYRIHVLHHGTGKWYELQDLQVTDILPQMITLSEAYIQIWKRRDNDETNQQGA
In short: as §1

USP4 = target: T4, USP4 (UniProt Q13107)
T4 sequence (whole entry): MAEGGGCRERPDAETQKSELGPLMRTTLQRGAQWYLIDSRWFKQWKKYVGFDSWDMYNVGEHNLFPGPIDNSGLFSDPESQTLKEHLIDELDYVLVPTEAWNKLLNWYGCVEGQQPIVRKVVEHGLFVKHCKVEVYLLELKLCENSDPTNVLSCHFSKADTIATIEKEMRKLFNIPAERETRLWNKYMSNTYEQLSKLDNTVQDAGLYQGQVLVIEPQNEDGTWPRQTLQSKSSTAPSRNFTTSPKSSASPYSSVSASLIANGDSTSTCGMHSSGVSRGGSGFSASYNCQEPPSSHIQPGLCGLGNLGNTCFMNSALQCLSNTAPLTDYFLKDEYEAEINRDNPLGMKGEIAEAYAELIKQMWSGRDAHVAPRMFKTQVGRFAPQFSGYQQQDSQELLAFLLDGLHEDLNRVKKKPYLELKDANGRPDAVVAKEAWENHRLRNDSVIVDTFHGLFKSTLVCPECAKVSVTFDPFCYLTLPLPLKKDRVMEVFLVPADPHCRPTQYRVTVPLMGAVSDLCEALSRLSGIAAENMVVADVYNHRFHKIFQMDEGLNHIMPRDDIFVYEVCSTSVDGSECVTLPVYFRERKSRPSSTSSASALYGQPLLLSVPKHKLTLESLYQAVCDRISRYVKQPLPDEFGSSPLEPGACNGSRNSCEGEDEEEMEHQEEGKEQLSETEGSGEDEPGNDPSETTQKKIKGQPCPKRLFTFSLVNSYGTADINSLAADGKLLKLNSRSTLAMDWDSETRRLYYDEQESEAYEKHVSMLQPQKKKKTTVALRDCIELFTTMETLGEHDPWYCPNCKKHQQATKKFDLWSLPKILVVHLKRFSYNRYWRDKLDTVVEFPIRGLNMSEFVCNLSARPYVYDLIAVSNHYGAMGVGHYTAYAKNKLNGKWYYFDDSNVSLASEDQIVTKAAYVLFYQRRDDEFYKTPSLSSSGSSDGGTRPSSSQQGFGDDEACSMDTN
In short: as §1

Measured: log2 ratio of Biotin-Ahx-Ub-VS probe labelling

USP34, sequence (Q70CQ2 whole entry, the tested form may be a part): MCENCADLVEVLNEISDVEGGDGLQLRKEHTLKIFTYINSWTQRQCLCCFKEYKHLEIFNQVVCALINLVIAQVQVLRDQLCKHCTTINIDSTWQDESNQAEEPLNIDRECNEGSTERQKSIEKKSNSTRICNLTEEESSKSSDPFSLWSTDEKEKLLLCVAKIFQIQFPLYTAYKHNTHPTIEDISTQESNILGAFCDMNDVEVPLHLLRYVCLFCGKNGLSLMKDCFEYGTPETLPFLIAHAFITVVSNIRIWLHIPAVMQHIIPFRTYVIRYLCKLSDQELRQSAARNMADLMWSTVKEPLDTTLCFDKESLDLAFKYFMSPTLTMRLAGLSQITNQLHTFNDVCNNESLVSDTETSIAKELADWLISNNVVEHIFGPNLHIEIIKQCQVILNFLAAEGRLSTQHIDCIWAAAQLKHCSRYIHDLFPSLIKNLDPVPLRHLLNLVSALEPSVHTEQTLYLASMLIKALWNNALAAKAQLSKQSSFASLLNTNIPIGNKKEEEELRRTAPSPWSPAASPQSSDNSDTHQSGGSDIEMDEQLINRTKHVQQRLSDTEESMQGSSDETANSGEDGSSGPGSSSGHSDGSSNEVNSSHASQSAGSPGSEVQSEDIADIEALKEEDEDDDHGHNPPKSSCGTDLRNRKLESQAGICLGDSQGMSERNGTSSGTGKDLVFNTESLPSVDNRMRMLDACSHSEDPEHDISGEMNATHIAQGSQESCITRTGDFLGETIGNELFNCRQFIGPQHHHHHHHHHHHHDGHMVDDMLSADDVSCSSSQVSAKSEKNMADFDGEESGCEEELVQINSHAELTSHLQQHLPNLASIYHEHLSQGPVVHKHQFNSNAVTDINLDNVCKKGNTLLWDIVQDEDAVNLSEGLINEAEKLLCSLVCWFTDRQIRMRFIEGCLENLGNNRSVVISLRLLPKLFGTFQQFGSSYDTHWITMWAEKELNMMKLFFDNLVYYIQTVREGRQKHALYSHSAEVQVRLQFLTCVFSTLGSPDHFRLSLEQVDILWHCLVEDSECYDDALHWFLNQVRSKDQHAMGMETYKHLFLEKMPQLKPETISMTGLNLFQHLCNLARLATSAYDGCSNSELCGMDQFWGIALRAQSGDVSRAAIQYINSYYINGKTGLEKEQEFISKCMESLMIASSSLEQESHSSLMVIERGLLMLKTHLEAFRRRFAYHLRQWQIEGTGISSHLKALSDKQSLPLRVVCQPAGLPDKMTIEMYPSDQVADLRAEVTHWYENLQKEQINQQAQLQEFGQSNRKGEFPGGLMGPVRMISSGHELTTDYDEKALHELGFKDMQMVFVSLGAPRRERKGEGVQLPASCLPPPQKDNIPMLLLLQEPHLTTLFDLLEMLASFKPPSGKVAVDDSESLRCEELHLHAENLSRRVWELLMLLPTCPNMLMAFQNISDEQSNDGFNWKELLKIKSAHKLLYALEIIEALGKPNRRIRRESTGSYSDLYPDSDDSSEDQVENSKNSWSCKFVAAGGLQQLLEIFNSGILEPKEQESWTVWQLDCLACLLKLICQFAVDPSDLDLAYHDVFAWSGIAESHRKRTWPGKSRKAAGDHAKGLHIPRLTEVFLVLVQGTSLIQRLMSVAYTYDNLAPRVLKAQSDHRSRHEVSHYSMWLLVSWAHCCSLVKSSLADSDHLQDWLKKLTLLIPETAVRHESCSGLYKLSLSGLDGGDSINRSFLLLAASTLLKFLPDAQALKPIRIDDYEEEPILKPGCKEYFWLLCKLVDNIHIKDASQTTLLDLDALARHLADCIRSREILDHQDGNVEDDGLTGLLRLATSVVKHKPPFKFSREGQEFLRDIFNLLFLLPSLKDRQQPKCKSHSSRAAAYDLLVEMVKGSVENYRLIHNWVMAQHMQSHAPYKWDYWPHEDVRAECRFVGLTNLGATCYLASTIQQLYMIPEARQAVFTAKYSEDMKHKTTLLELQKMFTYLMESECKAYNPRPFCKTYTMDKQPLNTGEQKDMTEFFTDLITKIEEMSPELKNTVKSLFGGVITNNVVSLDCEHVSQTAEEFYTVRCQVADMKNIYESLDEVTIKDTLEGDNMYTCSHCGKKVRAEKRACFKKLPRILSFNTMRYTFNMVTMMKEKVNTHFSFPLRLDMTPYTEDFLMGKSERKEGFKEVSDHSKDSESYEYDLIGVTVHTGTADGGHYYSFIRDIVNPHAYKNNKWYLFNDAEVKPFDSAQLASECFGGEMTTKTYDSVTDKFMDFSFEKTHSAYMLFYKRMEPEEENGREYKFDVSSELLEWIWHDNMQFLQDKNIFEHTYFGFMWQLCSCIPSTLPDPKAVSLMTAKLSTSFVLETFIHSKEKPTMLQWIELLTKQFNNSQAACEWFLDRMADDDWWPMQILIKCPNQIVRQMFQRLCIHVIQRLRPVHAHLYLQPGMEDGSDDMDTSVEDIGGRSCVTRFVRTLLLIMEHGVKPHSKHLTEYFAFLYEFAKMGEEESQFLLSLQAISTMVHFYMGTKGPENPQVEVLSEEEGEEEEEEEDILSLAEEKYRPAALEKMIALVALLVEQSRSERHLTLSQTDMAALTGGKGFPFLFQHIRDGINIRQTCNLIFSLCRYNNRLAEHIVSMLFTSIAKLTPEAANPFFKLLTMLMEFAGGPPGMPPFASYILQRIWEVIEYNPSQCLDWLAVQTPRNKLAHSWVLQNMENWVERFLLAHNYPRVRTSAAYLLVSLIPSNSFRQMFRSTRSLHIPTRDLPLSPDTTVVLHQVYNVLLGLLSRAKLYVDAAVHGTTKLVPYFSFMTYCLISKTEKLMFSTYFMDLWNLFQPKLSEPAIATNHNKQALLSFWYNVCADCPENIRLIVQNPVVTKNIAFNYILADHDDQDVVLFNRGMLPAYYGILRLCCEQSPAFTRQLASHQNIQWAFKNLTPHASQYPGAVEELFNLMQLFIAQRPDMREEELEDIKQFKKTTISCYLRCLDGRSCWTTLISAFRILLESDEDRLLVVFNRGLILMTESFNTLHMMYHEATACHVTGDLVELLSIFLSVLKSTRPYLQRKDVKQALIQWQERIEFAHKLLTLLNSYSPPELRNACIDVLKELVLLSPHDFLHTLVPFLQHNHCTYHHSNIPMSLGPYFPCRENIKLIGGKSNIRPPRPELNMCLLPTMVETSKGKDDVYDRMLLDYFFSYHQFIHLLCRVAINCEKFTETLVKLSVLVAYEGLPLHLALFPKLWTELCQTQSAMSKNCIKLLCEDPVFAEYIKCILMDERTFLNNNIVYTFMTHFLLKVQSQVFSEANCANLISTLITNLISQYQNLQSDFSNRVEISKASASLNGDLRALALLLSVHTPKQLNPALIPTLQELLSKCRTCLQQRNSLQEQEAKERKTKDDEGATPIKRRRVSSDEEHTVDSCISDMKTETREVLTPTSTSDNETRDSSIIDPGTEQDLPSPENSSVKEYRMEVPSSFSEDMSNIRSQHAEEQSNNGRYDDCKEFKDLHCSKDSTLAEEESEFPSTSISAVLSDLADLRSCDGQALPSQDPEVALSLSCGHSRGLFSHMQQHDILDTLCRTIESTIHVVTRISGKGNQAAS

O=C(CCl)NCc1cccc(N2CCCC2=O)c1
inactive: USP34 -0.203 | USP36 -0.212 | USP38 -0.128 | USP39 -0.0958 | USP4 0.0693
